# Measured values reported in PubChem BioAssay (NCATS).
# Inconclusive results are not listed. A call without a number means that no potency is given here. A number with no mark means an inactive call. Calls of active or inactive are those of the source. The call rests on the fitted dose curve; in most records, active means well fitted curve in the direction sought with a large enough effect; inconclusive means small, poorly fitted or top-dose-only effect, or another doubt; inactive means no such curve, though single readings can be large; an effect the other way counts as inactive or inconclusive.
# Assays:
# [1] = target: Cellular tumor antigen p53 (Homo sapiens) (UniProt P04637); experiment: Primary qHTS for small molecule compounds that upregulate eGFP-tagged delta133p53alpha (in N-terminal) cells. (AID 2060322); details: NCI-H358 eGFP-delta133p53alpha fluorescence, 24 h; activation: hits give high values; further: nearly all actives have a fitted effect of over 75% in size; further: potency means the concentration at half of the fitted maximal effect;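 on activation: cells pre-induced with doxycycline then dosed without doxycycline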
# Summary of the method: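 NCI-H358 cells pre-induced 24 h with 10 ng/ml doxycycline for eGFP-delta133p53alpha, plated dox-free and exposed 24 h at 37C to titrated compounds. Fixed, Hoechst-stained; gated GFP peak intensity by laser scanning cytometry, normalized to DMSO (0%) and 57.5 uM 5-azacytidine (100%).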
# [2] = target: Aldehyde dehydrogenase, mitochondrial (Homo sapiens) (UniProt P05091); experiment: qHTS for Inhibitors of the Aldehyde Dehydrogenase Family (ALDH2) Primary screen (AID 2061308); details: ALDH2 enzyme inhibition qHTS, 1536-well; series mostly up to 56 µM; further: nearly all actives have a fitted effect of over 55% in size
# [3] = target: Retinaldehyde dehydrogenase 3 (Homo sapiens) (UniProt P47895); experiment: qHTS for Inhibitors of the Aldehyde Dehydrogenase Family (ALDH1A3) Primary screen (AID 2061315); details: ALDH inhibition qHTS; series mostly up to 56 µM
# Sequence of Cellular tumor antigen p53 (Homo sapiens) (P04637 whole entry, looked up): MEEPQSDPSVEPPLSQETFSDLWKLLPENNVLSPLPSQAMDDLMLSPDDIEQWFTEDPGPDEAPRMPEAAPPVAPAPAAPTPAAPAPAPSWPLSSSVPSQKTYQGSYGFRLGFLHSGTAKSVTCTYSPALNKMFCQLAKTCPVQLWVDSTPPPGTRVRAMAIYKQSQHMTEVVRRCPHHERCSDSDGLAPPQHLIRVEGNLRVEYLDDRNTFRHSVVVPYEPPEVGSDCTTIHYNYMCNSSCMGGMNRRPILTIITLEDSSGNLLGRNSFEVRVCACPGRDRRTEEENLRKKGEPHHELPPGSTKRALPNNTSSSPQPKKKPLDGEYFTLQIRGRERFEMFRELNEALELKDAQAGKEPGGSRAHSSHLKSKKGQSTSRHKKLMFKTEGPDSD
SMILES,activation [1] [%],Potency [2],Potency [3],"activity change, negative = inhibition [2]","activity change, negative = inhibition [3]",Potency [1]
Nc1c(S(=O)(=O)c2ccccc2)c2nc3ccccc3nc2n1-c1ccc(F)cc1,-10.3,inactive,inactive,,,
O=C(O[C@H]1[C@@H]2C=CO[C@@H](O[C@@H]3O[C@H](CO)[C@@H](O)[C@H](O)[C@H]3O)[C@@H]2[C@@]2(CO)O[C@@H]12)c1ccccc1,10.7,inactive,inactive,,,
CC(=O)O[C@H]1CC[C@H](C)[C@@]2(C)[C@H](OC(C)=O)c3c(C)coc3C(=O)[C@H]12,-3.82,inactive,inactive,,,
C=CCc1ccc(O[C@@H]2O[C@H](CO[C@@H]3O[C@H](CO)[C@@H](O)[C@H](O)[C@H]3O)[C@@H](O)[C@H](O)[C@H]2O)c(O)c1,-5.34,inactive,inactive,,,
CC(C)NC[C@H](O)COc1ccc(CCOCC2CC2)cc1,1.67,inactive,inactive,,,
c1nc(NC2CCCCCC2)c2cc(CNC[C@H]3CCCO3)sc2n1,-0.893,inactive,inactive,,,
CC1(C)CC[C@]2(C(=O)O[C@@H]3O[C@H](CO)[C@@H](O)[C@H](O)[C@H]3O)CC[C@]3(C)C(=CCC4[C@@]5(C)CC[C@H](OC6OC(C(=O)O)C(OC7OC(CO)C(O)C(O)C7O)C(O)C6O)C(C)(C)C5CC[C@]43C)C2C1 (some centres undefined),-16.8,inactive,inactive,,,
C=C[C@@](C)(CCC=C(C)C)O[C@@H]1O[C@H](CO[C@@H]2OC[C@H](O)[C@H](O)[C@H]2O)[C@@H](O)[C@H](O)[C@H]1O,-11.5,inactive,inactive,,,
Cc1ccccc1N1CCN(S(=O)(=O)C[C@]23CC[C@H](C[C@@H]2NC(=O)[C@@H](N)CCS(C)(=O)=O)C3(C)C)CC1,3.67,inactive,inactive,,,
C=CC1(C)CC(O)C(C(=C)C(=O)OC)C(O)C1C(=C)CO (centres undefined),-14.5,inactive,inactive,,,
C[C@@H]1O[C@@H](O[C@@H]2[C@@H](O)[C@H](O[C@@H]3[C@@H](O)[C@@H](O)[C@H](O[C@H]4[C@H](OC(=O)[C@]56CCC(C)(C)C[C@H]5C5=CCC7[C@@]8(C)C[C@H](O)[C@H](O[C@@H]9O[C@@H](C)[C@H](O)[C@@H](O)[C@H]9O)[C@@](C)(CO)C8CC[C@@]7(C)[C@]5(C)C[C@H]6O)O[C@H](C)[C@H](O)[C@@H]4O)O[C@H]3C)OC[C@H]2O)[C@H](O)[C@H](O)[C@H]1O (some centres undefined),19.6,,,0.778% [at 11.2 µM],5.2% [at 11.2 µM],
CC(O)(CC(=O)O)CC(=O)OCc1ccc(O[C@@H]2O[C@H](CO)[C@@H](O)[C@H](O)[C@H]2O)cc1 (some centres undefined),-13.7,inactive,inactive,,,
CC1=CC(=O)CC(C)(C)[C@@]1(O)CC[C@@H](C)O[C@@H]1O[C@H](CO)[C@@H](O)[C@H](O)[C@H]1O,29.5,inactive,inactive,,,
CC1=C(c2ccc(NC(=O)c3c(F)cccc3F)cc2)CN(c2nccs2)CC1,21.7,inactive,inactive,,,
C[C@@H]1C[C@@H]([C@@H](O)C(C)(C)O)O[C@H]2C[C@@]3(C)C(=C12)C[C@H](O)[C@H]1[C@@]2(C)CCC(=O)C(C)(C)C2CC[C@@]13C (some centres undefined),-6.87,inactive,inactive,,,
CC(C)(O)C1CC=C(C(=O)OC[C@H]2O[C@@H](OC(=O)C3=CCC(C(C)(C)O)CC3)[C@H](O)[C@@H](O)[C@@H]2O)CC1 (some centres undefined),-8.4,inactive,inactive,,,
CC(=O)OCC(Cc1ccccc1)NC(=O)C(Cc1ccccc1)NC(=O)c1ccccc1 (centres undefined),-13,inactive,inactive,,,
CC1=CC(=O)C(=C(C)C)CC2C1CCC2(C)O (centres undefined),-7.14,inactive,inactive,,,
C=C1C[C@H](O)[C@@H](O)[C@@]2(C)C1[C@@H](O)[C@H]1OC(=O)C3[C@@H](C)[C@@H](O)[C@H](O)C2[C@]31C (some centres undefined),0.763,inactive,inactive,,,
COCC(c1ccc(C(F)(F)F)cc1)N1CCN(C2(C)CCN(C(=O)c3c(C)ncnc3C)CC2)CC1C (centres undefined),12.4,inactive,inactive,,,
CCn1cc(NC(=S)Nc2cc(Cl)ccc2OC)c(C(N)=O)n1,-5,inactive,inactive,,,
CC(C)S(=O)(=O)NC[C@@H]1CC(c2ccc(N3CCCC3)c(F)c2)=NO1,0.333,inactive,inactive,,,
C=C1CCC2C(C)(C)CC(=O)CC2(C)C1CCC(C)CCOC(C)=O (centres undefined),-5.34,inactive,inactive,,,
C#CCCCn1cc(-c2cccc3c2N[C@H](C)CC(=O)N3)cn1,8.93,inactive,inactive,,,
CCOC(=O)Cn1cccc1-c1nc(-c2ccc(OC)cc2)c(-c2ccc(OC)cc2)s1,27.6,inactive,inactive,,,
OCC(CO)(CO)NCC(O)Cn1c2ccc(Cl)cc2c2cc(Cl)ccc21 (centres undefined),,inactive,inactive,,,23.9 µM (active)
COc1c(CCC(=O)O)cccc1O[C@@H]1O[C@H](CO)[C@@H](O)[C@H](O)[C@H]1O,-4.58,inactive,inactive,,,
CC(NC(=O)[C@H](Cc1ccccc1)NC(=O)OCc1ccccc1)C(=O)CF (some centres undefined),-5.67,inactive,inactive,,,
